For 40 molecules, Inhibition results are on record in ChEMBL document CHEMBL1157539, “Thousands of chemical starting points for antimalarial lead identification” (Nature, 2010).

This assay has as its system HepG2. In words: GSK_TCMDC: Percent inhibition of human HepG2 cell line. Test compounds present at 10uM. The format is functional.
For the molecule `CC(C)c1ccc(CN2CCC(CNC(=O)c3cc(-c4ccccc4F)cs3)C2)cc1.O=C(O)C(F)(F)F` (stereo not given), the Inhibition came to 32%. In the case of `O=C(O)C(F)(F)F.c1cc(CNCC2CCN(CC3CCCCC3)CC2)cc(-n2ccnc2)c1` it was 18%.

Molecule `CC1(C)CC(=O)c2c(O)cc(OCc3ccncc3)cc2O1.Cl` had an Inhibition of 80%. In the case of `CCOc1cc(NC(=O)Nc2ccnc3ccccc23)cc(OC)c1.Cl` it was 0%. For `C=CCNS(=O)(=O)c1ccc(NC(=O)C(C)Oc2ccc([N+](=O)[O-])cc2)cc1` (stereo not given) the value was 14%. The molecule `Cc1cc(C(F)(F)F)cc(-n2ncc(-c3ccc(C(=O)NCc4ccccc4N)cc3)c2N)n1.O=C(O)C(F)(F)F` had an Inhibition of 10%. In the case of `Oc1ccc2[nH]c(-c3cccc(F)c3)nc2c1CN1CCC(O)(c2ccccc2)CC1` it was 21%. For `COCCNCc1cccc(C#Cc2cc3ncnc(Nc4ccc(OCc5cccc(F)c5)c(Cl)c4)c3s2)n1` the value was 35%; for `COCCN(C(=O)Cc1cccs1)C(C(=O)NCc1ccc(OC)cc1)c1ccc(C(C)C)cc1` (stereo not given), 0%; for `O=C(O)C(F)(F)F.O=S(=O)(NCCN1CCCC1)c1ccc(-c2ccc(CNCc3ccsc3)cc2)s1`, 31%.

`CN(Cc1ccccc1)C1CCN(c2cc(NC(=O)c3cccc(F)c3)ccn2)CC1.O=C(O)C(F)(F)F` had an Inhibition of 2%. Take `NC1=NC(c2ccccc2)(c2ccccn2)C(=O)N1CCCc1ccccc1.O=C(O)C(F)(F)F` (stereo not given): the Inhibition turned out to be 0%. In the case of `Cc1cc(N[C@@H](Cc2ccccc2)C(=O)NCc2cccc(F)c2)nc(NCc2ccccc2C)n1.O=C(O)C(F)(F)F` it was 6%.

In the case of `Cc1ccc(Cn2cnc3cc(C(=O)Nc4ccc(-c5ccc(CN(C)C)cc5)cc4)ccc3c2=O)o1`, the Inhibition turned out to be 43%.

The molecule `COc1cc2c(cc1OC)CN(CCCCc1ccc(NC(=O)c3cc(Cl)cc(Cl)c3)cc1)CC2` displayed an Inhibition of 21%.

As to `CCCCCN1CCCC(CNS(=O)(=O)c2cccc(C(=O)Nc3ccc(C(F)(F)F)cc3)c2)C1.O=C(O)C(F)(F)F` (stereo not given), the Inhibition amounted to 27%. In the case of `O=C(/C=C/c1ccc(Cl)c(Cl)c1)NCCCCCN1CCCN(C(=O)Nc2ccc(F)c(F)c2)CC1` it was 26%. For `Cc1cccc2nc(-c3ccc(-c4cccc(CNCc5cnn(-c6ccccc6)n5)c4)s3)[nH]c12.O=C(O)C(F)(F)F` the value was 40%. In the case of `Cl.N=C(NCCc1ccc(Cl)cc1)c1ccc(Cl)c(Cl)c1` it was 43%; in that of `COc1ccc(CCNCCCCCNCCCc2ccc(Cl)cc2)cc1OC.Cl`, 24%; in that of `Nc1c(Cl)cc(C(O)CNCCCCCOCCc2ccccc2)cc1C(F)(F)F` (stereo not given), 3%. Take `CC(=O)c1c[nH]c(C(=O)Nc2ccc(-c3cn4ccccc4n3)cc2)c1`: the Inhibition was 20%.

With `COc1ccc(Nc2nccc(N3CCC(NC(=O)C(C)c4ccc(Cl)cc4)C3)n2)cc1` (stereo not given), the Inhibition was determined as 35%.

In the case of `Br.CCCc1cc(C)ccc1OCCCON1C(N)=NC(N)=NC1(C)C`, the Inhibition is 64%.

In turn, `Oc1c(Br)cc2oc3c(c2c1CNCc1ccccc1)CCCC3` yielded an Inhibition of 0%. As to `O=C(NCC1CCC(C(=O)NCc2cccc(C(F)(F)F)c2)CC1)c1ccc(O)c(-c2ccc(Cl)c(Cl)c2)c1` (stereo not given), the Inhibition came out at 5%. In turn, `COCCNCc1ncsc1-c1ccc2c(Nc3cc(O)c(Cl)cc3F)ccnc2c1` gave an Inhibition of 0%. `Cl.Nc1ccc(-c2nc3c(ccc4ccccc43)[nH]2)cc1` came in with an Inhibition of 0%. For `COc1cc(-c2cc3cc(Cl)c(Cl)cc3[nH]2)ccc1C(=O)NCCC1CCCN1C.O=C(O)C(F)(F)F` (stereo not given) the value was 20%; for `O=C(NC1CCCCC1)N(Cc1cccc(-c2ccc(CNC3CCCC3)cc2)c1)C1CCN(Cc2ccccc2)CC1.O=C(O)C(F)(F)F`, 37%; for `COc1ccc2[nH]ccc(=NN=CC=Cc3ccccc3)c2c1`, 11%. For `CCCCCn1c(Sc2ccc(C#N)c([N+](=O)[O-])c2)nnc1-c1cccc(Cl)c1` the value was 4%; for `COc1cccc2cc(C(=O)N[C@@H](CC(C)C)C(=O)N[C@H](/C=N/N(C)C(=O)OC(C)(C)C)CC(=O)OC(C)(C)C)oc12`, 5%; for `CC(C)c1ncc(-c2ccncc2)c(C2CCC(CNC(=O)c3ccncc3)CC2)n1` (stereo not given), 0%. For `Cc1[nH]c(C)c(-c2ccc(/C=C/c3ccccn3)cc2)c(=O)c1Cl` the value was 0%; for `COc1cc2cc(Cc3cnc(N)nc3N)ccc2c(OC)c1OC.Cl`, 1%; for `C=CCCCNCC(NCCCNc1cc(=O)c2ccccc2[nH]1)c1cc(Br)cc(Br)c1` (stereo not given), 0%.

`CC(=O)Nc1ccc(OCCN(CC(C)C)c2ccc(C(F)(F)F)c(C#N)c2)c(Cl)c1` gave an Inhibition of 13%. For `Cc1ccc(NC(=O)c2ccc(CN3CCCN(CCC(C)C)CC3)cc2)cc1F.O=C(O)C(F)(F)F` the value was 40%. In the case of `Cl.N=c1n(Cc2ccccc2)c2ccccc2n1CC(O)c1ccc(Cl)cc1` (stereo not given) it was 26%.
